# In PubChem BioAssay (NCI):
# About 79,000 compounds went through this panel and 15% of them were active in at least one assay; those are over-represented in the sample as a whole. A number with no mark means an inactive call. The source made the active and inactive calls. Cut-off read from the data, not from the text of the source: active = growth inhibition above about 70%; inactive = the rest.
# Columns and labels:
# [1] = NCI Yeast Anticancer Drug Screen. Data for the rad52 strain (AID 147);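 note: 0% = growth of vehicle-treated control cultures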; conditions: S. cerevisiae rad52 mutant growth inhibition, active compounds read high
# Method in brief: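 Genetically altered yeast (DNA damage repair defect) treated with compound; inhibition calculated relative to vehicle.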
# [2] = NCI Yeast Anticancer Drug Screen. Data for the wt1 strain (AID 149);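 note: 0% = growth of vehicle-treated wt1 cultures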; conditions: S. cerevisiae wt1 strain (SPY 50644) growth inhibition, active compounds read high
# Method in brief: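 Measured: growth of wt1 yeast under compound versus vehicle treatment, reported as inhibition.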
# [3] = NCI Yeast Anticancer Drug Screen. Data for the rad50EPP+ strain (AID 151);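 note: 0% = growth of vehicle-treated control cultures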; conditions: S. cerevisiae rad50 mutant strain, active compounds read high
# Method in brief: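 Strain rad50EPP+; compound exposure; % growth inhibition vs vehicle.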
# [4] = NCI Yeast Anticancer Drug Screen. Data for the mgt1 strain (AID 153); conditions: S. cerevisiae mgt1 mutant growth inhibition, active compounds read high
# Method in brief: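 Read-out: yeast growth inhibition vs vehicle control. Strain mgt1, drawn from a panel altered in DNA damage repair or cell cycle control.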
# [5] = NCI Yeast Anticancer Drug Screen. Data for the rad50 strain (AID 155);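 note: 0% = growth of vehicle-only cultures of the same strain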; conditions: S. cerevisiae rad50 strain growth inhibition, active compounds read high
# Method in brief: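 Growth of the mutant yeast was measured after compound exposure and referenced to vehicle-treated cultures.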
# [6] = NCI Yeast Anticancer Drug Screen. Data for the mec2-1 strain (AID 157); conditions: S. cerevisiae mec2-1 strain, active compounds read high
# Method in brief: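 Cells of the genetically defined mec2-1 yeast strain are incubated with test compound. Inhibition of growth is calculated against vehicle-treated controls.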
# [7] = NCI Yeast Anticancer Drug Screen. Data for the rad14 strain (AID 159);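 note: 0% = growth of vehicle-treated control cultures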; conditions: S. cerevisiae rad14 strain growth inhibition, active compounds read high
# Method in brief: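 Here, inhibition of yeast growth was measured after compound exposure, using a strain with a genetic defect in DNA damage repair and vehicle-treated cultures as the reference.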
# [8] = NCI Yeast Anticancer Drug Screen. Data for the sgs1 mgt1 strain (AID 161);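 note: 0% = growth of cultures given vehicle only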; conditions: S. cerevisiae sgs1 mgt1 strain, active compounds read high
# Method in brief: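 Genetically altered yeast, compound exposure, growth inhibition relative to vehicle.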
# [9] = NCI Yeast Anticancer Drug Screen. Data for the CLN2oe strain (AID 163);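 note: 0% = growth of vehicle-only control cultures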; conditions: S. cerevisiae CLN2oe strain, active compounds read high
# Method in brief: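 Strain altered in cell-cycle control, incubated with compound; growth compared to solvent-treated controls.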
# [10] = NCI Yeast Anticancer Drug Screen. Data for the cln2 rad14 strain (AID 165);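 note: 0% = growth equal to vehicle treated cultures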; conditions: S. cerevisiae cln2 rad14 strain, active compounds read high
# Method in brief: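 The screen exposed genetically defined yeast (cln2 rad14) to test compounds and scored growth inhibition relative to vehicle-treated controls.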
# [11] = NCI Yeast Anticancer Drug Screen. Data for the bub3 strain (AID 167); conditions: S. cerevisiae bub3 mutant strain, active compounds read high
# Method in brief: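 Whole-cell yeast assay. The mutant strain was incubated with compounds, and growth inhibition was determined by comparison with vehicle-treated cells.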
# [12] = NCI Yeast Anticancer Drug Screen. Data for the wt2 strain (AID 169);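 note: 0% = growth of vehicle-treated yeast cultures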; conditions: S. cerevisiae wt2 strain growth inhibition, active compounds read high
# Method in brief: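 Steps: yeast strain treated with compound; growth recorded; inhibition calculated relative to cultures given vehicle alone.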
# [13] = NCI Yeast Anticancer Drug Screen. Data for the mlh1 strain (AID 171);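 note: 0% = growth of vehicle-treated control cultures of the same strain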; conditions: S. cerevisiae mlh1 strain growth inhibition, active compounds read high
# Method in brief: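 Yeast screen: mutant strain plus compound, growth scored against vehicle control wells.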
# [14] = NCI Yeast Anticancer Drug Screen. Data for the sgs1 strain (AID 173);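 note: 0% = growth of vehicle-only control cultures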; conditions: S. cerevisiae sgs1 mutant, active compounds read high
# Method in brief: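 Inhibition of yeast growth served as the measure. The mutant strain was treated with each compound, and growth was normalised to cultures receiving vehicle alone.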
# [15] = NCI Yeast Anticancer Drug Screen. Data for the mlh1 rad18 strain (AID 175); conditions: S. cerevisiae mlh1 rad18 strain growth inhibition, active compounds read high
# Method in brief: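 Compound-treated yeast growth, normalised to vehicle controls. Strain bears defined DNA repair mutations.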
# [16] = NCI Yeast Anticancer Drug Screen. Data for the rad18 strain (AID 177); conditions: S. cerevisiae rad18 mutant growth inhibition, active compounds read high
# Method in brief: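 Inhibition values reflect reduced yeast growth compared with vehicle-treated controls, using a strain engineered with a DNA damage repair defect.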
# [17] = at 5.0 µM (retest, dose inferred, filed as 0.5)
# [18] = at 50.0 µM (retest, dose inferred, filed as 5.0)
structure (smiles),measurement,setting,value
O=C1c2cc([N+](=O)[O-])ccc2-c2cccc(F)c21,growth inhibition,[1]; at 1.2 µM,14%
same,growth inhibition,[1]; at 3.7 µM,31%
same,growth inhibition,[1]; at 11.0 µM,57%
same,growth inhibition,[1]; at 33.0 µM,82% (active)
same,growth inhibition,[1]; at 100.0 µM,87% (active)
same,growth inhibition,[2]; at 1.2 µM,-1%
same,growth inhibition,[2]; at 3.7 µM,-2%
same,growth inhibition,[2]; at 11.0 µM,8%
same,growth inhibition,[2]; at 33.0 µM,10%
same,growth inhibition,[2]; at 100.0 µM,20%
same,growth inhibition,[3]; at 1.2 µM,9%
same,growth inhibition,[3]; at 3.7 µM,27%
same,growth inhibition,[3]; at 11.0 µM,49%
same,growth inhibition,[3]; at 33.0 µM,69%
same,growth inhibition,[3]; at 100.0 µM,75% (active)
same,growth inhibition,[4]; at 1.2 µM,1%
same,growth inhibition,[4]; at 3.7 µM,-5%
same,growth inhibition,[4]; at 11.0 µM,12%
same,growth inhibition,[4]; at 33.0 µM,20%
same,growth inhibition,[4]; at 100.0 µM,28%
same,growth inhibition,[5]; at 1.2 µM,12%
same,growth inhibition,[5]; at 3.7 µM,32%
same,growth inhibition,[5]; [17],7%
same,growth inhibition,[5]; at 11.0 µM,61%
same,growth inhibition,[5]; at 33.0 µM,84% (active)
same,growth inhibition,[5]; [18],60%
same,growth inhibition,[5]; at 50.0 µM,91.9% (active)
same,growth inhibition,[5]; at 100.0 µM,83% (active)
same,growth inhibition,[6]; at 1.2 µM,0%
same,growth inhibition,[6]; at 3.7 µM,3%
same,growth inhibition,[6]; [17],1%
same,growth inhibition,[6]; at 11.0 µM,13%
same,growth inhibition,[6]; at 33.0 µM,23%
same,growth inhibition,[6]; [18],7%
same,growth inhibition,[6]; at 50.0 µM,59.7%
same,growth inhibition,[6]; at 100.0 µM,41%
same,growth inhibition,[7]; at 1.2 µM,5%
same,growth inhibition,[7]; at 3.7 µM,11%
same,growth inhibition,[7]; at 11.0 µM,26%
same,growth inhibition,[7]; at 33.0 µM,42%
same,growth inhibition,[7]; at 100.0 µM,61%
same,growth inhibition,[8]; [17],12%
same,growth inhibition,[8]; [18],41%
same,growth inhibition,[8]; at 50.0 µM,67.3%
same,growth inhibition,[9]; at 1.2 µM,-2%
same,growth inhibition,[9]; at 3.7 µM,0%
same,growth inhibition,[9]; at 11.0 µM,6%
same,growth inhibition,[9]; at 33.0 µM,15%
same,growth inhibition,[9]; at 100.0 µM,22%
same,growth inhibition,[10]; [17],18%
same,growth inhibition,[10]; [18],30%
same,growth inhibition,[10]; at 50.0 µM,54.9%
same,growth inhibition,[11]; at 1.2 µM,-4%
same,growth inhibition,[11]; at 3.7 µM,-7%
same,growth inhibition,[11]; [17],1%
same,growth inhibition,[11]; at 11.0 µM,8%
same,growth inhibition,[11]; at 33.0 µM,16%
same,growth inhibition,[11]; [18],8%
same,growth inhibition,[11]; at 50.0 µM,33.1%
same,growth inhibition,[11]; at 100.0 µM,25%
same,growth inhibition,[12]; at 1.2 µM,-1%
same,growth inhibition,[12]; at 3.7 µM,3%
same,growth inhibition,[12]; at 11.0 µM,4%
same,growth inhibition,[12]; at 33.0 µM,17%
same,growth inhibition,[12]; at 100.0 µM,46%
same,growth inhibition,[13]; at 1.2 µM,-3%
same,growth inhibition,[13]; at 3.7 µM,5%
same,growth inhibition,[13]; at 11.0 µM,13%
same,growth inhibition,[13]; at 33.0 µM,22%
same,growth inhibition,[13]; at 100.0 µM,44%
same,growth inhibition,[14]; at 1.2 µM,3%
same,growth inhibition,[14]; at 3.7 µM,10%
same,growth inhibition,[14]; at 11.0 µM,21%
same,growth inhibition,[14]; at 33.0 µM,34%
same,growth inhibition,[14]; at 100.0 µM,52%
same,growth inhibition,[15]; [17],9%
same,growth inhibition,[15]; [18],64%
same,growth inhibition,[15]; at 50.0 µM,82.5% (active)
same,growth inhibition,[16]; at 1.2 µM,45%
same,growth inhibition,[16]; at 3.7 µM,78% (active)
same,growth inhibition,[16]; at 11.0 µM,90% (active)
same,growth inhibition,[16]; at 33.0 µM,93% (active)
same,growth inhibition,[16]; at 100.0 µM,89% (active)
